# Experimental data from ChEMBL document CHEMBL3988442, “University of Dundee, Small-Polar-MMV Screening Library” (2021).
# Key:
# [1] = biological target: T1, Aspartate--tRNA(Asp/Asn) ligase (Mycobacterium tuberculosis (strain ATCC 25618 / H37Rv)) (UniProt P9WFW3); experiment: Assay for Asp RNA synthetase-1 from Mycobacterium tuberculosis; type: functional; set-up: scale not given: direction of the effect not stated beside the values; conditions: 30 µM; note: in the data most compounds retested in dose-response had high values
# T1 sequence (whole entry): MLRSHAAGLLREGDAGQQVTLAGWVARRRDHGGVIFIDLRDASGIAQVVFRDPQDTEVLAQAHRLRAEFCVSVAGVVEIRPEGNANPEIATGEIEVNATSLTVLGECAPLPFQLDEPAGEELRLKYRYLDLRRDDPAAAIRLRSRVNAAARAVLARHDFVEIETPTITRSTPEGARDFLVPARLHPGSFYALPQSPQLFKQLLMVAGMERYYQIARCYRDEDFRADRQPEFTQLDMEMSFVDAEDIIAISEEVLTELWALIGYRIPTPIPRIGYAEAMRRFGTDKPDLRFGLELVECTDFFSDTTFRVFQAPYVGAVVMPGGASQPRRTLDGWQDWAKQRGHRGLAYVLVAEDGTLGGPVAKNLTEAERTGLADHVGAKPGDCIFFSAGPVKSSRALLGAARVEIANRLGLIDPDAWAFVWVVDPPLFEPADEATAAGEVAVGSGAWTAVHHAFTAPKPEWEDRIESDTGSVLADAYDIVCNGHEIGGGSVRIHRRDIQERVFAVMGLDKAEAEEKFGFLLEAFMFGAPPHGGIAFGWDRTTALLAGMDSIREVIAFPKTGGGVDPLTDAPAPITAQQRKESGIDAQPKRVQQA
# [2] = biological target: Shiga toxin 2 (Escherichia coli O157:H7) (UniProt P09385+P09386); experiment: E. coli 0.157:H7 Shiga Toxin SOP - stx2 screening assay; type: functional; set-up: scale not given: direction of the effect not stated beside the values; conditions: 30 µM
SMILES,Percent Effect [1] [%],Percent Effect [2] [%]
CNC(=O)[C@@H]1C[C@H]2CN(C(=O)c3ccco3)C[C@H]2N1C,-1.4,-6.39
O=C(c1ccc(F)cc1)N1CCC2(CCCN2CC2CC2)CC1,-2.16,-20.9
N#Cc1ccccc1OCCN1CCCC1Cn1cccn1 (stereo not drawn),-0.558,2.91
COCC1CC2(CCN(Cc3ccc(OC)cc3)CC2)CN1C(C)C (stereo not drawn),-1.24,1.66
NC(=O)c1cc(NC(=O)NCCc2cc(F)cc(F)c2)ccc1F,4.79,-82
Cc1c(C(=O)NC(CN2CCCC2=O)c2ccccc2)cnn1C (stereo not drawn),-1.08,34
CC1CCN(CCNC(=O)C2CCN(S(N)(=O)=O)CC2)CC1,1.78,0.821
CO[C@H]1CO[C@@]2(CCCN(C(=O)C3=CCCCC3)C2)C1,8.41,-11.8
CCc1nc(CN2CCCN(C(=O)CCc3ccco3)CC2)cs1,-4.26,-71.2
CC(NCc1cccnc1)c1ccc(OCC(=O)NC2CC2)cc1 (stereo not drawn),4.26,-1.84
CCc1ccc(O)c(C(=O)NC2CCN(S(=O)(=O)CC)CC2)c1,-3.5,-13.2
CCc1cnc(N2C[C@H]3C[C@H](C(=O)N(C)C)[C@@H](C2)O3)nc1,-1.86,-0.162
c1ccc(Cn2ccnc2CN2CCCC2c2noc(C3CC3)n2)cc1 (stereo not drawn),6.6,-32.8
CN(C(=O)c1ccccn1)c1nc2c(s1)CCc1c-2cnn1C,50,-76.1
Cc1cccc(C(=O)NCCCN2CCN(c3ccccc3)CC2)c1,0.86,-54
CC(C)C(C(=O)N1CCCN(Cc2nccn2C)CC1)N1CCCC1 (stereo not drawn),-3.15,27
c1coc(-c2nnc(CN3CCCC(CN4CCCCCC4)C3)o2)c1 (stereo not drawn),2.88,-14.6
CCc1ncnc2c1CCN(Cc1ccccn1)CC2,0.378,-29.9
CCOC(=O)[C@]12CCCN(Cc3ccco3)C[C@H]1CN(CCN(C)C)C2,4.07,-6.83
CCC(CC)C(=O)N1CCC2(C1)CN(c1ccccc1)C(=O)CN2C (stereo not drawn),-4.01,-3.77
CCc1ncc(C(=O)N2CCOCC2c2c(C)n[nH]c2C)s1 (stereo not drawn),2.97,7.37
Cc1nc(CN2CCCN(C(=O)C3(C#N)CCCCC3)CC2)cs1,1.34,11.8
CC(NC(=O)NCc1cccnc1N1CCCCC1)c1nccs1 (stereo not drawn),-6.16,-7.44
CN(C)CC1(O)CCN(S(=O)(=O)c2ccc(F)c(F)c2)C1 (stereo not drawn),-2.99,4.61
CNC(=O)N1C[C@H]2C[C@H](C(=O)Nc3ccccc3)[C@@H](C1)O2,2.94,6.82

SMILES,Percent Effect [1] [%],Percent Effect [2] [%]
O=C(c1cccc(F)c1)N1CCN2C[C@H](OCc3cccnc3)C[C@H]2C1,-1.22,-4.11
CCCNC(=O)C(C)NC(=O)CCc1ccccc1Br (stereo not drawn),0.362,-18.6
Cc1cccc(N2CCN(C(=O)CN3CCN(CCO)CC3)CC2)c1,1.98,0.874
Cc1ccccc1-c1cncc(C2CCN(C)CC2)n1,2.52,-4.06
N#Cc1cccc(S(=O)(=O)NC(=O)COC2CCCC2)c1,1.85,-31
Cn1ccnc1CN(CCCO)C1CCCc2ccccc21 (stereo not drawn),3.32,8.83
COC(=O)C1CCN(C(=O)c2ccc(NS(C)(=O)=O)c(C)c2)CC1,-2.94,-1.7
CNC(=O)c1ccc(CN(C(=O)c2scnc2C)C2CC2)cc1,-2.83,-32.1
CCn1nc(C)c2ncnc(NCCCN3CCOCC3)c21,-3.37,-33.6
CCS(=O)(=O)N1CCC[C@]2(C(=O)N(C)C)CN(c3ccccn3)C[C@@H]2C1,0.903,-10.3
O=C(O)c1ccc2ccc(N3CCN(CC4CC4)CC3)n2c1,-6.96,-15.7
Cn1c(CN2CCOC(c3nc(C(C)(C)C)n[nH]3)C2)nnc1C1CC1 (stereo not drawn),-5.04,-21.1
Cn1cccc1C(=O)N1CC[C@H]2C[C@@H](c3ccncn3)O[C@@H]2C1,-6.89,7.29
COc1ccc(CS(=O)(=O)CC(=O)NCc2ccccc2F)cc1F,5.03,-1.34
CS(=O)(=O)CCC(=O)NC1(c2cccc(Br)c2)CC1,5.45,3.23
Cc1nc(C)n(CC2CCCN2CCOc2ccc(C#N)cc2)n1 (stereo not drawn),-3.28,-0.486
c1nc2c(c(C3CC3)n1)CCN(Cc1ccoc1)CC2,2.3,-14.5
Cc1ccc(-c2nc(CN3CCOC(c4ccccc4)C3)cs2)o1 (stereo not drawn),-0.792,13
O=C(CSc1ccc(F)c(F)c1)NS(=O)(=O)c1ccc2c(c1)OCCO2,3.35,10.6
Cc1ccc(C(=O)N2CCCC(C(=O)N3CCCCC3)C2)c(O)c1 (stereo not drawn),-0.062,20.6
Cc1n[nH]c(=O)c2c(NC(=O)CN3CCOC(C)C3)oc(C)c12 (stereo not drawn),-3.61,-52.2
Cc1cc(C)c(CNC(=O)NCc2ccc3c(c2)CCC3)c(=O)[nH]1,-4.97,32.4
OCCOc1nc(-c2ccccc2Cl)no1,-8.6,-16.2
CCn1cnnc1C1CCN(C(=O)c2cc3c(s2)CCC3)CC1,-5.31,-11.1
Cc1cnn(CC2CCCCN2Cc2nc(-c3ccoc3)no2)c1 (stereo not drawn),2.91,26.6

SMILES,Percent Effect [1] [%],Percent Effect [2] [%]
CCc1nc(C2CCCN2Cc2nc3ccccc3o2)no1 (stereo not drawn),-0.404,9.5
Cn1nc2c(cc1=O)CN(Cc1nnc(-c3ccco3)o1)CC2,15.6,2.57
CN1CCOC(CN(C(=O)CC2CCCC2)c2nccs2)C1 (stereo not drawn),6.38,27.4
Cc1nc(C2CCCN2CCCNS(C)(=O)=O)no1 (stereo not drawn),-0.167,23.5
CCn1cnnc1C1CCN(C(=O)C(OC)c2ccccc2)CC1 (stereo not drawn),-2.71,9.67
CC(C)Oc1ccc(CNC(=O)CC(F)(F)F)cc1F,-4.64,33.4
CC(C)c1cc(NC(=O)CN2CCc3cncnc3C2)on1,2.37,5.67
CCC(NC(N)=O)c1ccccc1OCC(=O)N1CCCC1 (stereo not drawn),-1.5,-58.1
CCc1noc(C(C)N(C)CC(=O)Nc2ccc(C)cc2)n1 (stereo not drawn),1.52,-3.18
Cc1nn(C)cc1CN1CCC(C2Nc3ccccc3S(=O)(=O)N2)CC1 (stereo not drawn),-0.223,14.6
O=C1CC2(CCCCC2)CC(=O)N1CC(O)COCc1ccc(Cl)cc1 (stereo not drawn),0.607,11
O=C(c1ccno1)N1CCC2(CC1)C(=O)N(CC1CC1)c1ccccc12,-0.569,-1.25
O=C(CCC1CCCO1)NS(=O)(=O)c1ccc(Cl)cc1 (stereo not drawn),-1.43,21.6
O=C(c1cccs1)N1CC[C@H](O)[C@@H]1Cc1ccccc1,0.296,-7.22
Cc1nc(C)n(CC2CCCN(CCc3ccncc3)C2)n1 (stereo not drawn),0.891,-14.2
CC(C)NC(=O)N1CCC2(COCc3cnc(-c4cccnc4)nc32)C1 (stereo not drawn),-2.8,2.56
O=C(NCCN1CCCCCC1=O)c1n[nH]c(=O)c2ccccc12,-3.85,-6.19
O=C(c1ccc(N2CCCC2)nn1)N1CCCC(n2cccn2)C1 (stereo not drawn),3.23,23.7
CC(C)CN1CCC(c2nc3c([nH]2)CC(C)(C)CNC3=O)C1 (stereo not drawn),1.44,-12.2
COc1cccc(-c2nccnc2C2CCN(C(C)=O)CC2)c1,-3.41,16.4
CC(NC(=O)NCC1(N2CCCCC2)CCCCC1)c1nncn1C (stereo not drawn),-4.55,27.5
Cc1noc(C)c1-c1cnc(CC2CCN(C(=O)c3cc[nH]n3)C2)cn1 (stereo not drawn),4.09,7.65
Cc1cnn(CC(C)NCc2csc(-c3ccco3)n2)c1 (stereo not drawn),2.75,1.53
CN(C)[C@@H]1CCN(c2ncccn2)[C@H]1Cc1ccncc1,0.268,-22.4
